{"source": "PubChem BioAssay (NCATS)", "note": "Inconclusive results are not listed. Where a call stands in place of a potency, no number is given. Values without a mark were called inactive. Activity calls are given as the source filed them. Calls follow the shape of the dose curve; as a rule, active = well fitted inhibition curve with a large enough effect; inconclusive = small, poorly fitted or top-dose-only effect; inactive = flat fitted curve, though single readings scatter.", "data": [{"target": "Glutathione peroxidase 1 (Homo sapiens) (UniProt P07203)", "sequence (P07203 whole entry, looked up)": "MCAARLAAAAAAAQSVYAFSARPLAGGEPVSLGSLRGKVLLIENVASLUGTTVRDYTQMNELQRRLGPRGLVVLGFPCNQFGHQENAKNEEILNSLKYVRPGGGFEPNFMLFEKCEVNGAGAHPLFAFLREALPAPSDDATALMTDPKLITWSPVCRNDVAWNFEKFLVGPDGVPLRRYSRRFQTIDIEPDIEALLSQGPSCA", "assay": "Primary qHTS Assay for Inhibitors of Recombinant Selenoprotein Glutathione Peroxidase 1 (GPX1) (AID 1845191); also: nearly all actives have a fitted effect of over 65% in size", "conditions": "recombinant GPX1, GR-coupled NADPH fluorescence, 15 min; series mostly up to 48.8 µM", "method_in_brief": "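GR-coupled assay: compounds preincubated 30 min at room temperature with GPX1, then reaction started with CHP; final 10 nM GPX1, 1 mM GSH, 0.5 mM CHP, 0.5 mM NADPH, 100 nM GR, 0.01% BSA, pH 7.5 Tris buffer. NADPH fluorescence (340/450 nm) read at 0 and 15 min.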", "values": [{"smiles": "C[C@@H]1CCN(C(=O)CC#N)C[C@@H]1N(C)c1ncnc2[nH]ccc12", "Potency": "inactive"}, {"smiles": "CC(=O)OC(C)OC(=O)C(C)c1ccc(-c2ccccc2)c(F)c1", "note": "(stereo not drawn)", "Potency": "inactive"}, {"smiles": "COC(=O)C1=CO[C@@H](O[C@@H]2O[C@H](CO)[C@@H](O)[C@H](O)[C@H]2O)[C@@H]2[C@@](C)(O)[C@@H](O)C[C@]12O", "Potency": "inactive"}, {"smiles": "CC(C)C1(O[C@@H]2O[C@H](CO)[C@@H](O)[C@H](O)[C@H]2O)CC=C(CO)CC1", "note": "(stereo partly drawn)", "Potency": "inactive"}, {"smiles": "C[C@@H]1O[C@@H](O[C@H]2[C@H](OC(=O)C34CCC5(C)C(=CCC6C7(C)CC(O)C(O[C@@H]8O[C@H](C(=O)O)[C@@H](O)[C@H](O)[C@H]8O)C(C)(C(=O)O)C7CCC65C)C3CC(C)(C)CC4O)O[C@H](C)[C@@H](O)[C@@H]2O)[C@H](O)[C@@H](O[C@@H]2OC[C@](O)(CO)[C@H]2O[C@@H]2O[C@H](CO)[C@@H](O)[C@H](O)[C@H]2O)[C@H]1O", "note": "(stereo partly drawn)", "activity, negative = inhibition": "-10.2% [at 9.52 µM]"}, {"smiles": "NCCOCCOCCNC(=O)Cc1ccc(Nc2nc(NCc3ccc(F)cc3)nc(NCC3CCCCC3)n2)cc1", "Potency": "inactive"}, {"smiles": "C=C[C@H]1[C@H](O[C@@H]2O[C@H](CO)[C@@H](O)[C@H](O)[C@H]2O)OC=C(C(=O)OC)[C@H]1C[C@@H]1N[C@H](C(=O)O)Cc2c1[nH]c1ccccc21", "Potency": "inactive"}, {"smiles": "O=C(COc1ccc(Cl)cc1)NC1CCC(NC(=O)COc2ccc(Cl)cc2)CC1", "note": "(stereo not drawn)", "Potency": "inactive"}]}]}
